# Several values for one entry are separate records, joined by “and”; a condition that tells them apart may be missing. Equal values may be shown once. Values without a mark were called inactive. Entries that show only a call come without a potency. Activity calls are given as the source filed them. Unless noted, the call rests on the fitted dose curve; in most records, active means well fitted curve in the direction sought with a large enough effect in the repeat runs; inconclusive means weak or mixed curves; inactive means no such curve, though single readings can be large; an effect the other way counts as inactive or inconclusive.
# What was measured:
# [1] = qHTS assay to identify small molecule antagonists of the thyroid receptor (TR) signaling pathway (AID 743065); conditions: GH3.TRE-Luc, T3-stimulated luciferase inhibition, 23.5 h; series mostly up to 70.3 µM; further: nearly all actives have a fitted effect of over 55% in size; further: potency means the concentration at half of the fitted maximal effect
# How it was run: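 Antagonism measured as loss of luciferase signal in GH3 cells stably carrying a TRE-luciferase reporter, co-treated with compound and T3 (1 nM final) for 23.5 h at 37 C. Viability was read in the same well by CellTiter-Fluor.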
# [2] = system: thyroid hormone receptor (rat, GH3 cells); assay: qHTS assay to identify small molecule agonists of the thyroid receptor (TR) signaling pathway (AID 743066; calls by dose curve; further: potency means the concentration at half of the fitted maximal effect); conditions: GH3.TRE-Luc cells, TR agonist luciferase, 24 h; series mostly up to 83.9 µM
# [3] = target: Estrogen receptor (Homo sapiens) (UniProt P03372); assay: qHTS assay to identify small molecule antagonists of the estrogen receptor alpha (ER-alpha) signaling pathway (AID 743069; active means well fitted curve in the direction sought with a large enough effect in the signal ratio in the repeat runs, not every such curve was filed as active; inconclusive means weak or mixed curves, or effect the other way; inactive means no such curve, though single readings can be large or run the other way; the % refers to the signal ratio; further: potency means the concentration at half of the fitted maximal effect); conditions: HEK293 ER-alpha-UAS-bla, beta-lactamase ratio, antagonist mode; series mostly up to 69.4 µM
# Chain of Estrogen receptor (Homo sapiens) (P03372 whole entry, looked up): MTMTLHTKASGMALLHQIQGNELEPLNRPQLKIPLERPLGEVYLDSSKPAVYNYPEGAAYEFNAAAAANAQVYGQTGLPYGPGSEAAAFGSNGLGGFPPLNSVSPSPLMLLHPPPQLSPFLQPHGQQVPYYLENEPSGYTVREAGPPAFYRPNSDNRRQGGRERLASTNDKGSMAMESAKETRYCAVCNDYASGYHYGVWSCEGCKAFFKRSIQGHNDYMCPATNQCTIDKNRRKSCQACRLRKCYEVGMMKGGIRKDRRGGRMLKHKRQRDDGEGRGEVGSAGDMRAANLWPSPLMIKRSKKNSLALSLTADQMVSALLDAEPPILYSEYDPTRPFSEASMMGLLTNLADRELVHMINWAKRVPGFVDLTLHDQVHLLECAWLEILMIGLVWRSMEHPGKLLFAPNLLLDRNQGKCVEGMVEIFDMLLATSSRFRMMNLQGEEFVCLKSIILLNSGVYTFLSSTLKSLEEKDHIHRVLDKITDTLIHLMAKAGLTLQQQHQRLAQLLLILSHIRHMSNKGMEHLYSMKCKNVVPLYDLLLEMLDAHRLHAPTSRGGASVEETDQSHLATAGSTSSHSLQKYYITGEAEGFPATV
# How it was run: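 ER-alpha-UAS-bla GripTite HEK293 line; 2% charcoal-stripped FBS overnight; plated, 4 hr 37C/5% CO2; cpd in DMSO + 17beta-estradiol, 18 hr 37C; LiveBLAzer B/G FRET substrate 2 hr RT; fluorescence intensity.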
# [4] = qHTS assay to identify small molecule antagonists of the estrogen receptor alpha (ER-alpha) signaling pathway - cell viability counter screen (AID 743074; calls by dose curve;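 further: HEK293 cells carrying ER-alpha-UAS-bla reporter stimulated with 17beta-estradiol; nearly all actives have a fitted effect of over 45% in size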); conditions: ERalpha-bla HEK293 viability, CellTiter-Glo luminescence, 18 h; series mostly up to 69.4 µM
# [5] = target: Estrogen receptor (Homo sapiens) (UniProt P03372); assay: qHTS assay to identify small molecule agonists of the estrogen receptor alpha (ER-alpha) signaling pathway (AID 743075; calls by dose curve;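 further: HEK293 GripTite cells with ER-alpha and UAS-driven beta-lactamase reporter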); conditions: HEK293 ER-alpha-UAS-bla, beta-lactamase FRET ratio, 18 h; series mostly up to 70.1 µM
# [6] = target: Estrogen receptor (Homo sapiens) (UniProt P03372); assay: qHTS assay to identify small molecule agonists of the estrogen receptor alpha (ER-alpha) signaling pathway using the BG1 cell line (AID 743079); conditions: BG1Luc4E2 cells, ERE-luciferase agonist, 22 h; series mostly up to 70.3 µM; further: nearly all actives have a fitted effect of over 20% in size; further: potency means the concentration at half of the fitted maximal effect
# [7] = qHTS assay to identify small molecule antagonists of the estrogen receptor alpha (ER-alpha) signaling pathway using the BG1 cell line (AID 743080; calls by dose curve;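 further: BG1 cells stimulated with 17beta-estradiol alongside compound; nearly all actives have a fitted effect of over 25% in size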; further: potency means the concentration at half of the fitted maximal effect); conditions: BG1Luc4E2 ERE-luciferase antagonist mode, luminescence; series mostly up to 70.3 µM
# How it was run: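 Luciferase inhibition measured with ONE-Glo after 30 min at RT in BG1Luc4E2 cells given test compounds and 17beta-estradiol for 21.5 h at 37 C; CellTiter-Fluor viability read in the same wells beforehand.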
# [8] = qHTS assay to identify small molecule antagonists of the estrogen receptor alpha (ER-alpha) signaling pathway using the BG1 cell line - cell viability counter screen (AID 743081); conditions: BG1Luc4E2 viability, CellTiter-Fluor, 22 h; series mostly up to 70.3 µM;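 further: compound given together with 17beta-estradiol as the ER stimulus; nearly all actives have a fitted effect of over 45% in size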; further: potency means the concentration at half of the fitted maximal effect
# Aromatase (Homo sapiens) = Aromatase (Homo sapiens) (UniProt P11511); assay: qHTS assay to identify aromatase inhibitors (AID 743083); conditions: MCF-7 aro ERE, testosterone-driven ERE luciferase, 24 h; series mostly up to 70.3 µM; further: nearly all actives have a fitted effect of over 55% in size; further: potency means the concentration at half of the fitted maximal effect
# Chain of Aromatase (Homo sapiens) (P11511 whole entry, looked up): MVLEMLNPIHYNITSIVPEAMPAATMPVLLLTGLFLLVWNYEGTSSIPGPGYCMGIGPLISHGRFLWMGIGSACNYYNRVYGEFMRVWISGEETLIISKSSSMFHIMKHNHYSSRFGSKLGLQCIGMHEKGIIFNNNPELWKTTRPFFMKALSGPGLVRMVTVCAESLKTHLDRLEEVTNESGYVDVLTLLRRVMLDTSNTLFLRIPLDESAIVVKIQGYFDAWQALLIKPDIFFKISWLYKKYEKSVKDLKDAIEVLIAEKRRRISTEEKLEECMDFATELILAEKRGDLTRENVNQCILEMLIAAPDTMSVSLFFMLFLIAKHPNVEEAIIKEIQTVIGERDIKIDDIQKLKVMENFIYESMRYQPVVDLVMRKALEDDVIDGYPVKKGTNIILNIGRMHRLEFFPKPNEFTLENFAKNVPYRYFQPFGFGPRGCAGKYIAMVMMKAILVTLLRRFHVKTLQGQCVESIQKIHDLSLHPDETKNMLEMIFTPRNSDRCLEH
# [9] = qHTS assay to identify aromatase inhibitors - cell viability counter screen (AID 743084); conditions: MCF-7 aro ERE viability, CellTiter-Fluor, 24 h; series mostly up to 70.3 µM;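 further: cells stimulated with testosterone during compound exposure; nearly all actives have a fitted effect of over 55% in size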; further: potency means the concentration at half of the fitted maximal effect
SMILES,Potency [1],Potency [2],Potency [3],Potency [4],Potency [5],Potency [6],Potency [7],Potency [8],Potency (Aromatase (Homo sapiens)),Potency [9],activation [2],"activity, negative = inhibition [3]","activity, negative = cytotoxicity [4]",activation [5]
O=C1OC(CN2CCOCC2)CN1/N=C/c1ccc([N+](=O)[O-])o1 (stereo not given),inactive,inactive,inactive,inactive,inactive,inactive,inactive,inactive,inactive,inactive,–,–,–,–
O=C1C(O)=C(O)C(=O)C(O)=C1O,inactive,inactive,inactive,inactive,inactive,inactive,inactive,inactive,inactive,inactive,–,–,–,–
CN(C)c1ccc(CCO)cc1,inactive,inactive,inactive,inactive,inactive,inactive,inactive,inactive,inactive,inactive,–,–,–,–
CC(CC=O)c1ccccc1 (stereo not given),inactive,inactive,inactive,inactive,inactive,inactive,inactive,inactive,inactive,inactive,–,–,–,–
CN1CCN(C(c2ccccc2)c2ccccc2)CC1,inactive,inactive,inactive,inactive,inactive,inactive,inactive,inactive,inactive,inactive,–,–,–,–
CCCCC(CC)COC(=O)COc1ccc(Cl)cc1Cl (stereo not given),inactive,inactive,inactive,inactive,inactive,inactive,inactive,inactive,inactive,inactive,–,–,–,–
NCC(=O)CCC(=O)O,inactive,26.6 µM (active),inactive,inactive,inactive,inactive,inactive,inactive,inactive,inactive,–,–,–,–
CCCn1cnc2c1c(=O)n(CCCCC(C)=O)c(=O)n2C,inactive,inactive,inactive,inactive,inactive,inactive,inactive,inactive,inactive,inactive,–,–,–,–
c1ccc(-c2ccccn2)nc1,inactive,inactive,inactive,inactive,inactive,inactive,inactive,inactive,inactive,inactive,–,–,–,–
C=C(C)C(=O)OCCO,inactive,inactive,inactive,inactive,inactive,inactive,inactive,inactive,inactive,inactive,–,–,–,–
C=C1[C@H]2CC[C@@H]3[C@H]2C(C)(C)CCC[C@]13C,inactive,inactive,inactive,inactive,inactive,inactive,inactive,inactive,inactive,inactive,–,–,–,–
Nc1cccc(S(=O)(=O)c2cccc(N)c2)c1,inactive,inactive,inactive,inactive,inactive,inactive,inactive,inactive,inactive,inactive,–,–,–,–
O=C1[C@H]2CCCC[C@H]2C(=O)N1CCCCN1CCN(c2nsc3ccccc23)CC1,29.8 µM (active),inactive,inactive,inactive,inactive,inactive,inactive,29.8 µM (active),29.8 µM (active),29.8 µM (active),–,–,–,–
O=C1c2ccccc2S(=O)(=O)N1CCCCN1CCN(c2ncccn2)CC1,inactive,inactive,inactive,inactive,inactive,inactive,inactive,inactive,inactive,inactive,–,–,–,–
c1cc(CCCc2ccncc2)ccn1,inactive,inactive,inactive,inactive,inactive,inactive,inactive,inactive,13.7 µM (active),inactive,–,–,–,–
N=c1ccn2c(n1)O[C@H]1[C@H](O)[C@@H](CO)O[C@H]12,531 nM (active) and 545 nM (active),inactive,inactive,inactive,inactive,inactive,inactive,inactive,inactive,inactive,–,–,–,–
COc1cc2nc(N(C)CCCNC(=O)C3CCCO3)nc(N)c2cc1OC (stereo not given),inactive,inactive,inactive,inactive,inactive,inactive,inactive,inactive,inactive,inactive,–,–,–,–
NC(N)=NCCC[C@H](N)C(=O)O,inactive,inactive,inactive,inactive,inactive,inactive,inactive,inactive,inactive,inactive,–,–,–,–
OCCNCc1ccccc1,inactive,inactive,inactive,inactive,inactive,inactive,inactive,inactive,inactive,inactive,–,–,–,–
CN(C)CCN(Cc1ccccc1)c1ccccn1,inactive,inactive,inactive,inactive,inactive,inactive,inactive,inactive,inactive,inactive,–,–,–,–
C=C(C)C(=O)OCCOCC,inactive,inactive,inactive,inactive,inactive,inactive,inactive,inactive,inactive,inactive,–,–,–,–
C=CC1CC2C=CC1C2 (stereo not given),inactive,inactive,inactive,inactive,inactive,inactive,inactive,inactive,inactive,inactive,–,–,–,–

SMILES,Potency [1],Potency [2],Potency [3],Potency [4],Potency [5],Potency [6],Potency [7],Potency [8],Potency (Aromatase (Homo sapiens)),Potency [9],activation [2],"activity, negative = inhibition [3]","activity, negative = cytotoxicity [4]",activation [5]
C[N+](C)(C)CCOC(=O)CCC(=O)OCC[N+](C)(C)C,inactive,inactive,inactive,inactive,inactive,inactive,inactive,inactive,inactive,inactive,–,–,–,–
C/C=C/C(=O)CC,inactive,–,–,–,–,inactive,inactive,inactive,inactive,inactive,0.0391% [at 18 µM],9.39% [at 15 µM],-6.1% [at 15 µM],-0.96% [at 14.9 µM]
O=CC1CC=CCC1 (stereo not given),inactive,inactive,inactive,inactive,inactive,inactive,inactive,inactive,inactive,inactive,–,–,–,–
O=C(O)c1ccc(S(=O)(=O)O)cc1C(=O)O,inactive,inactive,inactive,inactive,inactive,inactive,inactive,inactive,inactive,inactive,–,–,–,–
CC(CSC(=O)c1ccccc1)C(=O)N1C[C@@H](Sc2ccccc2)C[C@H]1C(=O)O (stereo not given in full),inactive,inactive,inactive,inactive,inactive,inactive,inactive,inactive,inactive,inactive,–,–,–,–
COc1ccc(C(=O)N2CCN(CC(=O)N3CCOCC3)CC2)cc1,inactive,inactive,inactive,inactive,inactive,inactive,inactive,inactive,inactive,inactive,–,–,–,–
C=C(C)C(=O)OCC,inactive,inactive,inactive,inactive,inactive,inactive,inactive,inactive,inactive,inactive,–,–,–,–
CCCCCCCCCOS(=O)(=O)O,inactive,inactive,inactive,inactive,inactive,34.4 µM (active),inactive,inactive,inactive,inactive,–,–,–,–
CCOc1ccc(N)c([N+](=O)[O-])c1,inactive,inactive,inactive,inactive,inactive,inactive,inactive,inactive,inactive,inactive,–,–,–,–
CC(=O)c1cccc([N+](=O)[O-])c1,inactive,inactive,inactive,inactive,inactive,inactive,inactive,inactive,inactive,inactive,–,–,–,–
CCCCCCCCCCCCCCOS(=O)(=O)O,48.6 µM (active),inactive,inactive,inactive,inactive,inactive,inactive,inactive,inactive,–,–,–,–,–
O=C1CCC(=O)O1,inactive,inactive,inactive,inactive,inactive,inactive,inactive,inactive,inactive,inactive,–,–,–,–
C/C(=C(\CCOP(=O)(O)O)SC(=O)c1ccccc1)N(C=O)Cc1cnc(C)nc1N,inactive,inactive,inactive,inactive,inactive,inactive,inactive,inactive,inactive,inactive,–,–,–,–
C[C@H](CCC(=O)O)[C@H]1CC[C@H]2[C@@H]3CC[C@@H]4C[C@H](O)CC[C@]4(C)[C@H]3C[C@H](O)[C@]12C,68.8 µM (active),inactive,inactive,inactive,inactive,inactive,inactive,inactive,inactive,inactive,–,–,–,–
CCOCC(O)COc1ccc(NC(=O)CC[S+](C)C)cc1 (stereo not given),inactive,inactive,inactive,inactive,inactive,inactive,inactive,inactive,inactive,inactive,–,–,–,–
COC(C)OC,inactive,inactive,inactive,inactive,inactive,inactive,inactive,inactive,inactive,inactive,–,–,–,–
C#CCN(C)CCCOc1ccc(Cl)cc1Cl,inactive,inactive,inactive,inactive,inactive,29.8 µM (active),–,inactive,inactive,inactive,–,–,–,–
CC[N+](C)(CC)CCOC(=O)C(O)(c1ccccc1)C1CCCCC1 (stereo not given),inactive,inactive,inactive,inactive,inactive,–,inactive,inactive,inactive,inactive,–,–,–,–
O=C(OCCc1ccccc1)c1ccccc1,inactive,inactive,inactive,–,inactive,24.3 µM (active),–,inactive,inactive,inactive,–,–,–,–
Cn1c(=O)cc(Oc2ccc(F)cc2F)c2cnc(NCC(C)(C)O)nc21,inactive,inactive,inactive,inactive,inactive,–,19.3 µM (active),inactive,inactive,inactive,–,–,–,–
C=CC(=O)OCCOCCOC(=O)C=C,68.9 µM (active),inactive,61.9 µM [inconclusive] (active),–,inactive,6.14 µM (active),–,–,13.7 µM (active),13.7 µM (active),–,–,–,–
CC1CCC(=O)C1=O (stereo not given),inactive,inactive,–,inactive,inactive,inactive,inactive,inactive,inactive,inactive,–,–,–,–
